Results published in PubChem BioAssay (NCATS).
Records with an inconclusive call do not appear. The source made the active and inactive calls. Calls come from the whole dose curve; as a rule, active = well fitted curve in the direction sought with a large enough effect; inconclusive = small, poorly fitted or top-dose-only effect, or another doubt; inactive = no such curve, though single readings can be large; an effect the other way counts as inactive or inconclusive.

Legend:
[1] = P-glycoprotein substrates identified in KB-8-5-11 adenocarcinoma cell line, qHTS therapeutic library screen (AID 1346987); note: nearly all actives have a fitted effect of over 65% in size; note: potency is the fitted concentration of half-maximal effect
Summary of the method: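 Compounds are pinned in dose-response onto KB-8-5-11 cells (500 cells/well, colchicine-free medium) and left 72 h at 37 degree C. CellTiter-Glo luminescence then yields AC50 values.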

[2] = Primary qHTS for inhibitors of nuclear receptor binding SET domain protein 2 (NSD2) in an isogenic RCH-ACV NSD2 p.E1099K mutant (9B) (AID 1645876); note: nearly all actives have a fitted effect of over 70% in size; note: potency is the fitted concentration of half-maximal effect
[3] = biological target: Glutathione peroxidase 1 (Homo sapiens) (UniProt P07203); experiment: Primary qHTS Assay for Inhibitors of Recombinant Selenoprotein Glutathione Peroxidase 1 (GPX1) (AID 1845191); note: nearly all actives have a fitted effect of over 65% in size
Chain of Glutathione peroxidase 1 (Homo sapiens) (P07203 whole entry, looked up): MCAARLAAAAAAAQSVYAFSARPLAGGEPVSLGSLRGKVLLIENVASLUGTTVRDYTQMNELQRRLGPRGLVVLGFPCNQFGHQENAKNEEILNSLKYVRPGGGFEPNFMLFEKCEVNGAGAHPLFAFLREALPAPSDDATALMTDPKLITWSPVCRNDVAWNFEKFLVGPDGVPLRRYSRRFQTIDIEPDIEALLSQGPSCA
Summary of the method: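 NADPH consumption tracked by fluorescence at 340/450 nm between t=0 and t=15 min, room temperature. Final mix: 10 nM GPX1, 100 nM glutathione reductase, 1 mM GSH, 0.5 mM NADPH, 0.5 mM cumene hydroperoxide, 0.01% BSA; 30 min compound–enzyme preincubation.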

[4] = Primary qHTS for inhibitors of nuclear receptor binding SET domain protein 2 (NSD2) in an RCH-ACV wild type WT cells (2C) (AID 1645877); note: nearly all actives have a fitted effect of over 70% in size; note: potency is the fitted concentration of half-maximal effect
[5] = biological target: Catechol O-methyltransferase (Homo sapiens) (UniProt P21964); experiment: Confirmatory Screen for Target Class Profiling of Small Molecule Inhibitors of Methyltransferases (AID 1745852); details: MTase-Glo luminescence, SAH detection, recombinant enzyme; measured here: COMT max response; stronger effect = lower value; for activity change, negative = inhibition: % is set by controls: 0 for no effect and ±100 for the full control effect
Chain of Catechol O-methyltransferase (Homo sapiens) (P21964 whole entry, looked up): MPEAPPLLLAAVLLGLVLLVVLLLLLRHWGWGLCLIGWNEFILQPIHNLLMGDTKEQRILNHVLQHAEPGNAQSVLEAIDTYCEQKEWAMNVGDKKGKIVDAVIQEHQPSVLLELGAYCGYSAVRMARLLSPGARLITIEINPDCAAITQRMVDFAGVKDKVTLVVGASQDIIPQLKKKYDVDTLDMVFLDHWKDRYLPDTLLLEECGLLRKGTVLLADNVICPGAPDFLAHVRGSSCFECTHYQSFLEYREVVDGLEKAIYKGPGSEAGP

[6] = biological target: Guanidinoacetate N-methyltransferase (Homo sapiens) (UniProt Q14353); experiment: as above; details: activity change, negative = inhibition: at 57.3 µM (top of the series) unless noted
[7] = biological target: Nicotinamide N-methyltransferase (Homo sapiens) (UniProt P40261); experiment: as above; details: MTase-Glo luminescence, SAH detection, recombinant enzyme; measured here: NNMT max response; stronger effect = lower value
Chain of Nicotinamide N-methyltransferase (Homo sapiens) (P40261 whole entry, looked up): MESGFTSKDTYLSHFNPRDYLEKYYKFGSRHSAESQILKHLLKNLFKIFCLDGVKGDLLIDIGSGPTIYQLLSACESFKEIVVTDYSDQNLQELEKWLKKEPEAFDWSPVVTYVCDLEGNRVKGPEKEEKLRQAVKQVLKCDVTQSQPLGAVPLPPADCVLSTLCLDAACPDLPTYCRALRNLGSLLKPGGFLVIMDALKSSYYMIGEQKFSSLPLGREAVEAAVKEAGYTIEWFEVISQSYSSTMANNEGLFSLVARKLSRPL

[8] = biological target: Phenylethanolamine N-methyltransferase (Homo sapiens) (UniProt P11086); experiment: as above; details: MTase-Glo luminescence, SAH detection, recombinant enzyme; measured here: PNMT max response; stronger effect = lower value
Chain of Phenylethanolamine N-methyltransferase (Homo sapiens) (P11086 whole entry, looked up): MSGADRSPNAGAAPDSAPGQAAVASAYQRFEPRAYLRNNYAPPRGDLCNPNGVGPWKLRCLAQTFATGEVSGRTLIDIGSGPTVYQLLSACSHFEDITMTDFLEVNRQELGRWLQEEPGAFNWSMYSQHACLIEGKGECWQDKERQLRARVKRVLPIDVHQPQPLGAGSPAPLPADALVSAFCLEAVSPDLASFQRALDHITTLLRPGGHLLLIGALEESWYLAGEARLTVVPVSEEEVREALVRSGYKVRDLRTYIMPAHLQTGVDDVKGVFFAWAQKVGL

CC/C(=C(/CC)c1ccc(O)c(CN(CC)CC)c1)c1ccc(O)c(CN(CC)CC)c1
Potency [1]: 14.6 µM (active)
Potency [2]: 9.2 µM (active)
Potency [3]: inactive

O=C(/C=C/c1cccnc1)c1ccncc1
Potency [1]: inactive
Potency [3]: inactive

NS(=O)(=O)c1ccc(N=Nc2c(O)[nH]c3ccc(Br)cc23)cc1
Potency [1]: 11.6 µM (active)
Potency [3]: inactive

CC(C)n1nc(-c2ccc(NC(=O)Nc3cccc(C(F)(F)F)c3)cc2)c2c(N)ncnc21
Potency [1]: 4.11 µM (active)
Potency [2]: 0.366 µM (active)
Potency [4]: 0.259 µM (active)
activity [5]: -1.63%
activity change, negative = inhibition [6]: 0%
activity [7]: -74.3%
activity [8]: -1.08%

O=C1OC(/C=C/c2ccccc2)=NC/1=C\c1cccnc1
Potency [1]: inactive
Potency [2]: inactive
Potency [4]: inactive
Potency [3]: inactive
